The text below walks through data of PubChem BioAssay (NCATS).

SMILES strings stand for the structures. Results filed as inconclusive are left out. Entries that show only a call come without a potency. A number with no mark means an inactive call. Activity calls are given as the source filed them. Calls follow the shape of the dose curve; as a rule, active = well fitted activation curve with a large enough effect; inconclusive = small, poorly fitted or top-dose-only effect; inactive = no such curve, though single readings can be large or run the other way.

For the experiment, the target named is Rap guanine nucleotide exchange factor 4 (Homo sapiens) (UniProt Q8WZA2). As to the kind of experiment: Confirmatory qHTS for agonist of cAMP-regulated guanine nucleotide exchange factor 4 (EPAC2) (AID 1645884).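 Also: nucleotide exchange releases bodipy-GDP from Rap1 and this lowers its fluorescence; nearly all actives have a fitted effect of over 65% in size.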 The settings on record: EPAC2 GEF activity, Rap1B-BODIPY-GDP fluorescence; series mostly up to 154 µM.
Sequence of Rap guanine nucleotide exchange factor 4 (Homo sapiens) (Q8WZA2 whole entry, looked up): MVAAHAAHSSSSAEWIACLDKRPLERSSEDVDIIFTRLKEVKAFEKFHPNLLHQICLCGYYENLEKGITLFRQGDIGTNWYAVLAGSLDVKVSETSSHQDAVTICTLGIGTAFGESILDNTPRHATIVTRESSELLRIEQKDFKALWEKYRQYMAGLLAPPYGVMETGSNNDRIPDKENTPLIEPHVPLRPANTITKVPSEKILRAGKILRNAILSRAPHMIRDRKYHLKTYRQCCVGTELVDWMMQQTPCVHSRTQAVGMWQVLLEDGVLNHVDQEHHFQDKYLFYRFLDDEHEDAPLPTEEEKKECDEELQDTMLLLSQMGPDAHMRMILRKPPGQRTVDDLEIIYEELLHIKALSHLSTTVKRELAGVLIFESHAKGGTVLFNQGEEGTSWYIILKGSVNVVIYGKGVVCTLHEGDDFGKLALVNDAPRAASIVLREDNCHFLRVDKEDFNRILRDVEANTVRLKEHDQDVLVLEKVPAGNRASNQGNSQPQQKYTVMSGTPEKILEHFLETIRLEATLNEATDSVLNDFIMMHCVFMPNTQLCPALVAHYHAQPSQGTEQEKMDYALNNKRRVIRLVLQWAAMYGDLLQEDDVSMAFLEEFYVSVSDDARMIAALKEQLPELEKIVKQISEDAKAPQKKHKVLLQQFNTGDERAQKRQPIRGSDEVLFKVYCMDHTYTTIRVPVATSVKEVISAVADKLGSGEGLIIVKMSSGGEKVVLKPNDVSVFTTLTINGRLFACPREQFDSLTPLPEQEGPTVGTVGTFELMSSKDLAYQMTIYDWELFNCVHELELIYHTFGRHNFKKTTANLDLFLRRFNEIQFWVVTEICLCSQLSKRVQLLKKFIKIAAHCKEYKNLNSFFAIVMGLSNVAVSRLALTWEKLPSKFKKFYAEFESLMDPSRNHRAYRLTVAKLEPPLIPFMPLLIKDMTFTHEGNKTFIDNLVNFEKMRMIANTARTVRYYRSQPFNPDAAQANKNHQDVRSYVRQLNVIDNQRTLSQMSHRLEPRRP
In the case of `O=C(Nc1ccncc1)c1cc2ccccc2cc1O`, the Potency result was “inactive”. With `O=C1c2ccccc2C(c2nnnn2Cc2ccccc2)N1CCc1c[nH]c2ccccc12` (stereo unspecified), the Potency result was “inactive”. The same measure, in the same setting: next, `Cc1ccc(C(=O)NNC(=O)c2ccccc2O)cc1S(=O)(=O)N1CCCCC1`: “inactive”; `O=C(N/N=C/c1ccoc1)c1cc(O)cc(O)c1`: “inactive”. On to `O=C(Cc1ccc(Br)c2ccccc12)N/N=C/c1ccccn1`, for which the Potency entry is “inactive”. As for `CCc1ccc(S(=O)(=O)Nc2cc(SCC(=O)O)c(O)c3ccccc23)cc1`, the Potency entry was “inactive”. For the compound `CCC(=C(c1ccc(OC)cc1)c1ccc(OC)cc1)c1cn(CC(O)CN(CCO)CCO)c2ccccc12` (stereo unspecified), the Potency entry was “inactive”.

In the case of `COC(=O)c1sc(-c2ccc(C(C)(C)C)cc2)cc1NC(=O)CSCC(=O)O`, the Potency entry is “inactive”. The same measure, in the same setting: to `COc1ccc(-c2ccc(C(=O)NCC3CC3)c3occc23)c(C)c1` belongs “inactive”; to `Fc1ccc2c(-c3cccc(C(F)(F)F)c3)c(-c3ccccc3)ncc2c1`, “inactive”. On to `Cc1cccc(OC(=O)Nc2ccc(C(=O)O)c(O)c2)c1`, for which the activation is -3.1% [at 17.1 µM, percent relative to cAMP agonist control]. As for `CC(C)CNC(=O)C1(C)CCCCCN1Cc1ccccc1-c1ccccc1` (stereo unspecified), the Potency result is “inactive”. On the same count and under the same terms, to `CC(C)=CCC[C@H](C)C[C@@H]1Cc2[nH][nH]c(=O)c2[C@H](c2ccc(F)cc2)O1` belongs “inactive”.

As to `COc1cccc(N2CCN(CC(=O)NC(=O)NCc3ccco3)CC2)c1`, the Potency result was “inactive”. The same measure, in the same setting: next, `O=C(Nc1nc2ccccc2c(=O)s1)c1ccc(F)cc1Cl`: “inactive”. The same measure, in the same setting: to `CCOc1cc(C)c(-c2onc(C(F)(F)F)c2-c2csc(C)n2)c(O)c1` belongs “inactive”; to `Cc1ccc2oc(=O)c3cnn(CC(=O)NC4CCC(C)CC4)c3c2c1` (stereo unspecified), “inactive”. As for `O=C(O)c1ccc(COc2ccc3ccccc3c2/C=C2/NC(=O)N(Cc3ccc(F)cc3)C2=O)cc1`, the Potency result is “inactive”. Take `O=S(=O)(Nc1nccs1)c1ccc(Nc2nnc(-c3ccccc3)c3ccccc23)cc1`: the activation was 2.79% [at 17.1 µM, percent relative to cAMP agonist control]. `CCOC(=O)C1=C(C)NC(C)=C(C(=O)OCC)C1C(=O)OCC(=O)NCc1ccc(F)cc1`: the Potency result was “inactive”. Same read-out and setting: next, `CN(CC(=O)Nc1ccc(F)cc1)C(=O)COc1ccc(C(=O)c2ccccc2)cc1`: “inactive”; `O=C1[C@H](Cc2ccccc2)NCC=CC[C@@H](c2ccc(Cl)cc2)N1Cc1ccc(Cl)cc1`: “inactive”. Regarding `CC(c1ccon1)N(C)Cc1cn(C)nc1-c1cccc(Cl)c1` (stereo unspecified), the Potency result was “inactive”. In the case of `COc1ccccc1N(C)S(=O)(=O)c1ccc(C(=O)NC2CCCCC2)cc1`, the Potency entry was “inactive”.

For the compound `CCCCC[C@H](C)N1C[C@H](COCc2ccccc2)Oc2cc(N3CCC[C@H]3C(N)=O)ccc2S1(=O)=O`, the Potency entry is “inactive”. Consider `Cc1cccc(NC(=S)N2CCN(S(=O)(=O)c3cccc(F)c3)CC2)c1`, for which the Potency entry was “inactive”.
